Sampled rows, rich in hits. Any-hit rate of the full collection: about 3.5%.
GDH-TPI counter-1: GDH-TPI coupled enzyme inhibition counter-screen; 360,000 tested, 1.2% active; AID 588335; GDH-TPI coupled enzyme counterscreen, NADH absorbance; inhibition, % at 4.8 µM; in the data active means inhibition above about 30%;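 further: 0% = DMSO wells and 100% = wells lacking the enzyme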
UGM FP inh: Mtb UDP-galactopyranose mutase inhibition | P9WIQ1 | purified UGM, fluorescence polarization probe displacement | inhibition, % at 10 µM | 320,000 tested, 0.06% active | AID 504406; in the data active means inhibition above about 10%, passing the limit was not always enough
FBA Mtb inh: Mtb fructose-bisphosphate aldolase inhibition. purified M. tuberculosis FBA, fluorescence read-out. 360,000 tested, 2.3% active. P9WQA3. AID 588726. inhibition, % at 1 µM;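 further: 0% = vehicle and 100% = reference inhibitor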
Target sequence (P9WQA3 whole entry, looked up): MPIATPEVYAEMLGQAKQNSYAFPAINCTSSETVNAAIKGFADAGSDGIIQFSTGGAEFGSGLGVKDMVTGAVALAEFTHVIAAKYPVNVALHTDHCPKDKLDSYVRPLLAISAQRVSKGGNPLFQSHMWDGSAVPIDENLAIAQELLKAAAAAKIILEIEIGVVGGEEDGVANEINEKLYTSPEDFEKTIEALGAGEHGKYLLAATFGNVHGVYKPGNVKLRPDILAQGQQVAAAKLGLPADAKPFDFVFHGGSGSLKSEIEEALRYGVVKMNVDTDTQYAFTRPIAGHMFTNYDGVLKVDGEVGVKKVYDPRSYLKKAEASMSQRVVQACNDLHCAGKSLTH
Rv3671c protease: inhibits the M. tuberculosis serine protease Rv3671c; P9WHR9; inhibition, % at 5.96 µM; 320,000 tested, 0.048% active; AID 2606; in the data active means inhibition above about 38%;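 further: extracellular domain of Rv3671c used as enzyme; 0% = enzyme with DMSO and 100% = no enzyme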
Mtb FBA confirm: confirmation of M. tuberculosis fructose-bisphosphate aldolase inhibitors; 5,600 tested, 78% active; purified M. tuberculosis FBA, fluorescence read-out; shares compounds with FBA Mtb inh; inhibition, % at 1 µM;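 further: 0% = vehicle wells and 100% = reference inhibitor wells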
GDH-TPI counter-2: GDH-TPI inhibition counter-screen for FBA inhibitors | shares compounds with FBA Mtb inh | GDH-TPI coupled enzyme counterscreen, fluorescence | inhibition, % at 1 µM | 5,600 tested, 81% active; in the data active means inhibition above about 10%
An asterisk follows results filed as active; x = not tested or not shown; + = active, no number. Unless noted, no stated cut-off is given here; in the data, active means inhibition above about 27%; inactive means the rest.

SMILES | GDH-TPI counter-1 | UGM FP inh | FBA Mtb inh | Rv3671c protease | Mtb FBA confirm | GDH-TPI counter-2
CCC(C(=O)Nc1ccccc1N1CCCC1)c1ccccc1 (stereo unspecified) | -4.5 | -4.5 | 1.7 | -2.8 | x | x
Cc1ccc(S(=O)(=O)Oc2cccc(/C=N/n3cnnc3)c2)cc1 | 1.1 | 0.5 | -0.9 | -4.1 | x | x
COc1cc2ccccc2cc1C(=O)Nc1ccc(C)cn1 | 6.2 | 0.0 | 2.8 | -15.4 | x | x
COCCCNC(=O)CCc1c(C)nc2c(c(C)nn2-c2ccccc2)c1C | 3.7 | 0.7 | 41.2* | x | 52.2* | 43.6*
C[C@H]1CN(CCc2ccccc2)C(=O)[C@@H]1CC(=O)Nc1ccc(Br)cc1 | 2.1 | x | -1.3 | x | x | x
CCOC(=O)c1nc2c(ccc3ccccc32)cc1C | 3.0 | -2.1 | 30.8* | -3.4 | + | 168.1*
O=C(O)CC(C(=O)Nc1ccc(Cl)cc1)N1CCCCCC1 (stereo unspecified) | -4.3 | 0.3 | 0.0 | -0.4 | x | x
CC1(C(=O)NS(=O)(=O)c2cccs2)CCN1C(=O)c1ccccc1CCc1ccccc1 (stereo unspecified) | 13.7 | x | 2.7 | x | x | x
COc1cc(C2/C(=C(\O)c3ccc4c(c3)OCCO4)C(=O)C(=O)N2CCN2CCOCC2)cc(OC)c1OC (stereo unspecified) | 9.7 | 2.8 | 1.8 | x | x | x
CCCCCCSc1ccc([C@@H]2[C@@H]3C(=O)N(C)C(=O)[C@@H]3[C@]3(C(=O)OC)CCCCN23)cc1 | 6.3 | 5.6 | 4.7 | -3.5 | x | x
O=Cc1ccc(-c2nc3ccccc3s2)o1 | 17.6 | 0.6 | 32.5* | -11.7 | 30.6* | 30.5*
Cc1cc(OCC(=O)NCc2ccccn2)c2c(C)cc(=O)oc2c1 | 3.0 | -1.8 | 79.4* | -1.6 | 102.5* | 72.2*
Cc1ccc(NC(=S)NC(NC(=O)c2ccco2)C(Cl)(Cl)Cl)cc1 (stereo unspecified) | 7.6 | -2.2 | 0.5 | -6.4 | x | x
CC(C)CN(C(=O)COC(=O)c1ccccc1NCc1ccco1)c1c(N)n(Cc2ccccc2)c(=O)[nH]c1=O | -0.7 | 0.9 | 30.5* | 0.0 | 152.0* | 122.6*
CCN(Cc1nc2ccccc2c(=O)[nH]1)C(=O)COc1ccccc1-c1ccccc1 | 7.3 | -1.2 | 2.2 | -1.0 | x | x
CN(C(=O)COC(=O)CCCN1C(=O)c2cccc3cccc(c23)C1=O)C1CCS(=O)(=O)C1 (stereo unspecified) | 13.2 | -2.5 | 28.8* | 3.3 | 144.2* | 99.7*
CC(C)C1OC2(C)OC(=N)C1(C#N)C(C#N)(C#N)C2c1ccccc1 (stereo unspecified) | 5.8 | 2.7 | 50.0* | -6.9 | 94.3* | 82.2*
Nc1nc(Nc2ccc(Cl)cc2)nc(NCCO)c1[N+](=O)[O-] | 20.7 | -0.9 | 2.2 | 1.8 | x | x
CC1(C)CC(=O)c2cc(OCC(=O)N3CCN(c4ccccc4F)CC3)ccc2O1 | 7.1 | 2.6 | 18.5 | -2.1 | x | x
COc1ccc2[nH]c(C(=O)NCCN3CCOCC3)cc2c1 | 2.2 | 0.4 | 77.0* | 3.9 | 43.0* | 34.6*
Cc1ccccc1C(=O)Nc1cc(C(F)(F)F)ccc1-n1cncn1 | -3.5 | -0.6 | 0.4 | 9.3 | x | x
Cc1ccccc1/C=C/c1cccc[n+]1C | 19.6 | -2.8 | -1.3 | x | x | x
CCN(CC)c1ccc2cc(-c3nc4ccccc4n3C)c(=O)oc2c1 | 15.5 | 2.0 | 40.3* | 8.4 | 6.8 | -4.2
CCOC(=O)c1cn2nc(Oc3ccc(C#N)cc3)ccc2n1 | 7.3 | 1.8 | 96.3* | 3.7 | 2.8 | -1.2
CCCCCCc1c(C)c2ccc(OCC(=O)N[C@@H](Cc3ccccc3)C(=O)O)cc2oc1=O | 11.8 | 0.2 | 73.4* | -5.6 | + | +
SMILES | GDH-TPI counter-1 | UGM FP inh | FBA Mtb inh | Rv3671c protease | Mtb FBA confirm | GDH-TPI counter-2
Cc1c(C)c2c(OCC(=O)N3CCC(C(=O)NCC(C)C)CC3)cc3c(c2oc1=O)CCC(C)(C)O3 | 7.8 | 3.3 | 51.2* | -9.6 | -3.9 | -0.2
COc1ccc2cc(C(=O)CS(=O)(=O)c3ccccc3)c(=O)oc2c1 | 22.7 | 3.5 | 57.4* | -1.8 | 55.6* | 46.1*
CC(C)c1ccc(NC(=S)N2CCN(C)CC2)cc1 | 7.7 | -0.5 | 32.1* | x | 0.2 | -3.9
CC1(C)Cc2nc(NC3CCCCC3)c(C#N)cc2CO1 | 11.0 | 0.1 | 35.8* | 4.0 | 127.4* | 110.6*
Cc1cccn2c(=O)c3cc(C(=O)N4CCN(Cc5ccccc5)CC4)sc3nc12 | 13.3 | 0.3 | 57.3* | 4.0 | -2.3 | -2.9
Fc1ccc(-n2c(-c3cccs3)nc3nc4ccccc4nc32)cc1 | 4.4 | 0.8 | 80.8* | 3.5 | 0.3 | -4.3
COc1cc(Cn2c3ccc(NC(=O)CCc4ccc(O)cc4)cc3c(=O)n2C)ccc1F | 9.3 | x | 111.0* | x | 168.7* | 125.4*
O=C(N/N=C/c1ccsc1)c1ccccn1 | 7.9 | 3.6 | 5.8 | 6.9 | x | x
CCc1ccc(N2CC(C(=O)Nc3ccc(S(=O)(=O)NCC4CCCO4)cc3)CC2=O)cc1 (stereo unspecified) | -7.2 | -1.7 | 1.2 | -5.5 | x | x
CCOC(=O)COc1nc(-c2ccc(C)cc2)cc(-c2ccco2)c1C#N | -12.2 | -0.6 | 0.9 | -1.2 | x | x
CCc1ccc(OCC(=O)NCc2ccco2)c(Br)c1 | 13.9 | -0.4 | 0.0 | -1.0 | x | x
O=C(CS(=O)(=O)c1ccccc1)c1cc2cc(F)ccc2oc1=O | -5.9 | 2.3 | 62.0* | 3.6 | 6.4 | -4.5
Cc1cccc(-c2nc(C#N)c(NC3CCCCC3)o2)c1 | 13.6 | -1.2 | 95.9* | -1.0 | 34.6* | 27.0*
Cn1c(=O)c2cc(NC(=S)NC3CCCCC3)ccc2n1-c1ccccc1 | 1.3 | x | 42.0* | x | 76.3* | 81.0*
COc1ccc(CCNc2ncnc3c2[nH]c2cc(OC)c(OC)cc23)cc1OC | 22.8 | 0.6 | 68.1* | 8.6 | 112.1* | 101.1*
Cc1ccc(S(=O)(=O)Nc2nc(C)c(C(=O)NN)s2)cc1 | 29.6 | -1.1 | 5.5 | -4.8 | x | x
CCC(ONc1ccccc1C(F)(F)F)(C(=O)NN(C)C)c1ccccc1 (stereo unspecified) | -0.4 | -1.9 | 1.4 | -4.9 | x | x
CC(=O)Nc1ccc(-c2cc(C(=O)O)c3ccccc3n2)cc1 | 13.0 | 5.0 | 56.0* | 2.3 | + | 195.2*
CCN(CC(=O)Nc1ccc(NC(C)=O)cc1)C(=O)Cc1ccc(S(=O)(=O)N2CCOCC2)s1 | 10.0 | -2.4 | 1.7 | -1.8 | x | x
COc1cccc(C(=O)NCC(=O)N2CCN(c3ccc(C(F)(F)F)cn3)CC2)c1 | 0.3 | x | 7.0 | x | x | x
CCC(C)NC(=O)c1cc2c(=O)n(CC)c3ccccc3c2s1 (stereo unspecified) | 18.4 | -1.1 | 47.7* | 1.2 | 99.7* | 92.0*
O=C(CN1CCCCC1)Nc1nnc(-c2ccccc2)s1 | 2.6 | -0.6 | -0.9 | -2.5 | x | x
Cc1ccc(-c2cc(C(=O)OCC(=O)NC3CC3)c3ccccc3n2)cc1 | 9.2 | x | 36.5* | -5.1 | 95.5* | 81.2*
O=C(O)c1ccsc1Cc1cccs1 | 6.2 | x | 8.0 | x | x | x
CCOc1ccc2[nH]c3c(NCCC(C)C)ncnc3c2c1 | 0.0 | 1.4 | 49.1* | x | 5.9 | -5.7
